Screens from PubChem BioAssay.
Shown are actives, neighbours in structure and some others; about 3.4% of the full set was active somewhere.
FBW7 activator: human FBW7 E3 ligase activation, primary screen; Q969H0; AlphaScreen FBW7–phospho-cyclin E peptide binding, activator screen; normalized activity (activation), % at 26.1 µM; 650,000 compounds, 0.13% hits; AID 1259310; in the data active means normalized activity above about 1.9%;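 further: purified mutant Fbw7 with reduced substrate affinity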
GPR151 activ: human GPR151 activation. AID 1508602. Q8TDV0. PathHunter beta-arrestin GPR151 cells, luminescence. 650,000 compounds, 1% hits. activation, % at 11.2 µM; in the data active means activation above about 4.9%;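 further: 0% = median of compound wells and 100% = cells with positive control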
Target sequence (Q8TDV0 whole entry, looked up): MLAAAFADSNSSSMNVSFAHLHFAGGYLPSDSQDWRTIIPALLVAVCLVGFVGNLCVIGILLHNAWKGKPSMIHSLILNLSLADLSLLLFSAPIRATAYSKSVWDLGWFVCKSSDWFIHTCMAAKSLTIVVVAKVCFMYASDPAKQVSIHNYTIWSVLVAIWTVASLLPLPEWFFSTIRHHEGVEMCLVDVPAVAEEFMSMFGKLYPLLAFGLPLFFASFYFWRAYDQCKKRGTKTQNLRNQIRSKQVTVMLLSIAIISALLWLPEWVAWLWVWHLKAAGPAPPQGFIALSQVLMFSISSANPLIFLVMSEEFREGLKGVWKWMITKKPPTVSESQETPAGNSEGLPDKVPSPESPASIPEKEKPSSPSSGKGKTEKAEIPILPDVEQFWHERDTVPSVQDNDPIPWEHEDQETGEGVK
TEAD-YAP block: TEAD-YAP interaction inhibition; HEK-TIYL cells, TEAD-Gal4/YAP UAS-luciferase luminescence; inhibition, % at 9.12 µM; 640,000 compounds, 1.4% hits; in the data active means inhibition above about 32%;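 further: 0% = median of test compound wells and 100% = reference inhibitor wells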
MITF inh: human MITF inhibition, primary screen; O75030; AlphaScreen MITF homodimerization, bead proximity signal; inhibition, % at 2.6 µM; 650,000 compounds, 0.91% hits; in the data active means inhibition above about 50%;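 further: 0% = vehicle wells with protein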
GPR151 conf act: confirmation of human GPR151 activators. GPR151 PathHunter beta-arrestin cells, luminescence, 90 min; % of EA-reagent control over plate median. AID 1508609. activation, % at 11.2 µM. 6,700 tested, under 10 active. shares compounds with GPR151 activ;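 active means mean percent activation across replicates above the confirmation screen cutoff of 4.91%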
GPR119 counter: counter-screen for GPR151 activators: effect on human GPR119; shares compounds with GPR151 activ; GPR119 PathHunter beta-arrestin cells, luminescence, 90 min; 0 = compound-well median, 100 = enzyme-acceptor control; activation, % at 11.2 µM; 6,700 compounds, 0.3% hits;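 active means mean percent activation in the counterscreen above 29.09%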;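 further: counterscreen on off-target GPR119 to flag nonselective hits from the GPR151 activator screen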
* hit, by the source's call; nt = no result shown.

SMILES	FBW7 activator	GPR151 activ	TEAD-YAP block	MITF inh	GPR151 conf act	GPR119 counter
CC(C)CC(=O)Nc1ccccc1NC(=O)CC(C)C	0	0	4	-1	nt	nt
COc1ccc(C(=O)NC(C)(C)CC(C)(C)C)cc1[N+](=O)[O-]	0	6.6*	-10	11	0	0
CC(=O)c1ccc(S(=O)(=O)N(C)Cc2cccc(F)c2)cc1	0	0	10	-4	nt	nt
O=C(Nc1ccccc1F)C1CCCN(c2nnc(N3CCCC3=O)s2)C1 (stereo not drawn)	0	5.0*	3	9	-1	-9
Cc1cc2[nH]c(=O)c(=O)[nH]c2cc1S(=O)(=O)NC1CCC(C)CC1 (stereo not drawn)	0	7.4*	-6	2	1	3
O=C(Nc1cc(Oc2ccc(F)cc2F)cc([N+](=O)[O-])c1)c1oc(=O)c2ccccc2c1-c1ccccc1	0	5.5*	-8	1	0	8
COc1cccc(N(CC(=O)Nc2cc(C)[nH]n2)C2=NC3CS(=O)(=O)CC3S2)c1 (stereo not drawn)	-1	1	-2	6	nt	nt
C/C(=C\c1ccccc1)CN1CCC(C(=O)N2CCCC2)CC1	0	2	12	37	nt	nt
O=C(NC1CCCC1)c1cnn2c(C(F)(F)F)cc(-c3ccccc3)nc12	0	-1	-10	-1	nt	nt
CCOC(=O)CCNC1=CC=C(Nc2ccc(C)cc2)C2C(=O)c3ccccc3C(=O)C12 (stereo not drawn)	0	5	4	24	nt	nt
O=[N+]([O-])c1ccc(N2CCCC2)cc1NCCOc1ccc(F)cc1	0	-1	5	3	nt	nt
COc1cccc(CN(C(=O)/C=C/c2ccc(Cl)cc2)C2CCS(=O)(=O)C2)c1 (stereo not drawn)	0	6.9*	4	9	1	3
COc1ccc(-c2noc(CSc3nc(N)c(-c4ccccc4)c(=O)[nH]3)n2)cc1OC	0	5.7*	6	-11	0	-1
COCCCNc1nc(-c2ccccc2F)nc2ccccc12	0	6.3*	11	-32	-1	-14
CC(C(=O)N1CCC2(CC1)CC2C(=O)Nc1cccc(F)c1)c1n[nH]c(=O)c2ccccc12 (stereo not drawn)	0	1	0	-10	nt	nt
COc1cccc(C(=O)N2CCCCC2)c1OC	0	-1	2	-4	nt	nt
CN1C(=O)NC(c2ccccc2Cl)C2=C1CC(C)(C)CC2=O (stereo not drawn)	0	5.7*	4	-3	1	-3
COc1c(Cl)cc(C(=O)NCc2ccc3c(c2)OCO3)cc1Cl	0	5.9*	-6	0	0	-8
C=CCn1c(SCC(=O)Nc2c(C)cccc2C)nnc1-c1ccc2[nH]c(C)c(C)c2c1	0	2	-1	7	nt	nt
O=C(NC1CCC(NC(=O)c2cccc(F)c2)CC1)c1cccc(F)c1 (stereo not drawn)	0	9.4*	4	-1	0	-5
Clc1ccc(Nc2nc(NCc3ccco3)c3ccccc3n2)cc1	0	1	0	-3	nt	nt
COC(=O)C1=C(NC(=O)COc2ccc(Cl)cc2)CCS1	0	6.1*	4	-4	-1	-1
Cc1ccc(S(=O)(=O)Nc2noc3ccccc23)cc1	0	1	4	-1	nt	nt
Cc1ccccc1OCC(=O)NN1CC(O)=C(c2nc(-c3ccc(F)cc3)cs2)C1=N	0	5.6*	7	0	1	0
NC(=O)CC1C(=O)N(c2ccc(Cl)cc2)C(=S)N1Cc1cccnc1 (stereo not drawn)	0	5.4*	7	7	0	3
SMILES	FBW7 activator	GPR151 activ	TEAD-YAP block	MITF inh	GPR151 conf act	GPR119 counter
C=CCOc1ccccc1C(c1c(C)[nH][nH]c1=O)c1c(C)[nH][nH]c1=O	-1	9.5*	5	7	0	-8
Cn1ncc2c(N3CCOCC3)nc(NCc3ccco3)nc21	0	5.4*	-2	17	0	-3
COc1cccc(CN2CCN(C(=O)c3cccc(F)c3)CC2)c1	0	1	10	44	nt	nt
CCCCOc1ccc(/C=c2\sc3nc(-c4ccncc4)nn3c2=O)cc1	0	5.1*	9	0	0	-2
O=C(OCc1nc2ccccc2s1)C1CCN(C2=NS(=O)(=O)c3ccccc32)CC1	0	5.6*	-6	7	1	12
CNC(=O)c1cc([N+](=O)[O-])cc([N+](=O)[O-])c1	1	-1	4	10	nt	nt
